From PubChem BioAssay AID1766 (National Center for Advancing Translational Sciences (NCATS), 2009)
Screen size: about 290,000 compounds; fewer than 10 were called active. Roughly 3% stayed inconclusive and do not appear here. Calls come from the whole dose curve; as a rule, active = well fitted curve in the direction sought with a large enough effect in the polarisation (not every such curve was filed as active); inconclusive = small, poorly fitted or top-dose-only effect, or effect the other way, or a change in a side signal; inactive = no such curve, though single readings can be large or run the other way; the % refers to the polarisation. These entries were drawn from the full list.

Test: qHTS Assay for Inhibitors Targeting the Menin-MLL Interaction in MLL Related Leukemias: Competition With Fluorescein Labeled MLL-derived Peptide; note: % of control where 0% means no effect
Settings: Fluorescence polarization, fluorescein-MLL peptide displacement from menin; series mostly up to 61.4 µM; FP activity change: at the top concentration
Excerpt: qHTS Assay for Inhibitors Targeting the Menin-MLL Interaction in MLL Related Leukemias NIH Chemical Genomics Center [NCGC] NIH Molecular Libraries Probe Centers Network [MLPCN] MLPCN Grant: MH084875-01A1 Assay Submitter (PI): Jolanta Grembecka, Tomasz Cierpicki, University of Virginia Translocations of the MLL (Mixed Lineage Leukemia) gene are frequently found in human leukemias affecting both children and adults. Fusion of MLL to one of more than 60 genes results in generation of oncogenic proteins upregulating Hox genes, which are vital to blood cell development. Patients harboring fusion of the MLL gene suffer from aggressive leukemias and respond poorly to available therapies. All of the oncogenic fusion proteins have a preserved N-terminal fragment of MLL that has been identified to interact with menin. It has been recently discovered that association with menin is critical to the leukemogenic activity of the MLL fusion oncoproteins. Selective targeting of the menin-MLL interaction could provide an attractive therapeutic approach to develop novel drugs for MLL-related leukemias. Small molecules blocking the menin-MLL interaction should reverse the oncogenic potential of MLL fusion proteins. We have developed and optimized a fluorescence polarization-based assay for the identification of Menin-MLL inhibitors. The assay was run employing two different MLL-derived peptides. The present assay uses a 12 amino acid peptide labeled with fluorescein at its N-terminus. This peptide consists of the menin high affinity binding motif from MLL and is potently bound by menin. Another peptide with a mutated sequence, labeled with Texas Red, was used in parallel as a less stringent screen for inhibitors.
The Menin protein, the MLL-wild type (w.t.) derived peptide (N-terminal 12 amino acids), the MLL-derived peptide labeled with Texas Red and the MLL-w.t. peptide labeled with Fluorescein were kindly supplied by laboratory of Dr. Jolanta Grembecka, University of Virginia. All protein and peptide solutions were stored in single use aliquots at -80C. The Eu3+ Cyrptate-conjugated mouse monoclonal antibody anti-6 Histidine (Eu3+-AB) and the Streptavidin-XL665 conjugate (XL665) were purchased from Cisbio International (Bedford, MA). All antibody and XL665 conjugate solution stocks were stored in single use aliquots at -20C. The Buffer components for all assays were purchased from Sigma-Aldrich (St. Louis, MO) and Invitrogen (Carlsbad, CA). FP Assay Reagents: 1. FP reaction buffer: 50 mM Tris-HCl pH 7.5, 50 mM NaCl, 1mM DTT. Before use, 0.05% BSA is added. 2. Menin protein, MLL-w.t. labeled with fluorescein, MLL-mutant peptide labeled with texas red. Stored in singe use aliquots at -80C. 3. MLL-w.t. unlabeled peptide as positive control: 10 uM final in FP buffer. FP Assay Procedure: 1. Prepare Menin at 200 nM, MLL-w.t.-fluorescein at 25 nM, and MLL-mutant-texas red at 50 nM mixture in FP buffer. 2. Prepare Menin at 200 nM, MLL-w.t.-fluorescein at 25 nM, MLL-mutant-texas red at 50 nM, and 10 uM MLL-w.t. unlabeled mixture in FP buffer. 3. Prepare MLL-w.t.-fluorescein at 25 nM and MLL-mutant-texas red at 50 nM mixture in FP buffer. 3. Dispense 4 ul per well of reagent in step 1 in columns 2, 4 - 48 in a black 1536 well plate, dispense 4 ul per well of reagents from steps 2 and 3 in columns 1 and 3 respectively. Incubate plate at ambient for 15 minutes. 4. Transfer 23 nl per well of compound to plate and incubate at ambient for 1 hr. 5. Read fluorescence polarization for each label using the PerkinElmer Envision. Envision protocol for fluorescein: FITC FP Dual Enh Mirror, Excitation filter 480, Emission filter (1) P-pol 535, Emission filter (2) S-pol 535 Envision protocol for texas red: FP Dual Enh Mirror, Excitation filter 555, Emission filter (1) P-pol 632, Emission filter (2) S-pol 632

FP activity change, inactive:
O=C(Nc1nnc(C2=COCCO2)o1)c1ccc([N+](=O)[O-])s1 -4.17%
CC1CCN(CC(O)COc2ccc(C(=O)c3ccccc3)cc2)CC1 (stereo unspecified) -3.11%
CC(C)(O)c1ccccc1CC[C@H](SCC1(CC(=O)O)CC1)c1cccc(/C=C/c2ccc3ccc(Cl)cc3n2)c1 -1.58%
CCOc1ccc(CN2CCC(n3nccc3NC(=O)C3CC3)CC2)cc1CO 0.299%
COc1cc(/C=C/C(=O)O)cc(S(=O)(=O)Nc2ccccc2C(=O)NCCc2ccccc2)c1OC 3.17%
Cc1cc(=O)[nH]c(Nc2cccc(Br)c2)n1 0.992%
CCCc1cc(C(=O)Nc2ccc(Cl)cn2)cs1 -1.52%
Cc1ccc(S(=O)(=O)NCC2CCC(C(=O)N3CCOCC3)CC2)cc1 (stereo unspecified) -11.9%
Cc1ccc(-c2noc(C3CCCN(C(=O)c4cccc(Cl)c4)C3)n2)o1 (stereo unspecified) -0.951%
CS(=O)(=O)N1CCc2nc(-c3ccccc3)sc2C1 2.34%
Cc1cc(C)c(NC(=O)CN2CCCCCC2)c(C)c1 -5.8%
COc1ccccc1-c1sc2ccccc2c1-c1ccc(C(C)=O)cc1 -1.43%
CCCC(C(=O)NC1CCCC1)N(C(=O)Cn1nnc(-c2ccc(C)o2)n1)c1cccc(O)c1 (stereo unspecified) -0.769%
Cc1ccc(CSc2nsc(C)c2C#N)cc1 7.64%
Cn1cc(S(=O)(=O)Nc2ccc(Cl)cc2Cl)c(=O)n(C)c1=O -8.92%
CCc1ccc(C(=O)NN=C2CCCCCC2)s1 1.51%
CCOc1ccccc1N1C(=O)CC(Sc2nccc(C)n2)C1=O (stereo unspecified) -0.762%
COc1cccc(-c2noc(C3CCCN(C(=O)c4ccc(F)cc4)C3)n2)c1 (stereo unspecified) -1.5%
O=S(=O)(Cc1cc(Cl)nc(-c2cccnc2)n1)c1ccccc1 0.869%
Cc1noc(C)c1-c1ccc2ncnc(NCc3ccc4[nH]ccc4c3)c2c1 -0.0639%
CCN(CC(=O)NCC(=O)Nc1cccc(C)c1C)Cc1ccccc1 3.07%
CCCSc1nc2sc3c(c2c(=O)n1-c1ccc(OC)cc1)CCN(C)C3 13%
COc1ccccc1-c1cnn2c(N3CCOCC3)cc(C)nc12 37.1%
CCC1CCCCN1C(=O)CSc1nc2c(c(=O)n1C)SC(C)C2 (stereo unspecified) -0.813%
C=CCNC(=S)/N=c1/ccccn1Cc1ccccc1 -0.235%
COc1cc2ccccc2cc1C(=O)N(CCN(C)C)c1nc2c(F)cccc2s1 -2.7%
CC1CN(C(=O)CCC(=O)NC2CCN(Cc3ccccc3)CC2)c2ccccc2O1 (stereo unspecified) 0.0632%
COc1ccc(CC(=O)N/N=C/c2cc([N+](=O)[O-])cc(Br)c2O)cc1 19.4%
O=C(Nc1ccccc1)c1ccc2c(c1)OCCCO2 -0.0609%
Cc1ccc(NC(=O)NC(=O)c2ccccc2)cc1F -0.471%
COc1ccccc1CN1CCCC(N2CCN(c3ccc(F)cc3)CC2)C1 (stereo unspecified) -0.994%
Cc1[nH]c(C)c(S(=O)(=O)N2CCN(c3cccc(C(F)(F)F)c3)CC2)c1C(=O)N1CCCCC1 -4.51%
COc1cccc(N(C(=O)c2snc(C(N)=O)c2N)C(C(=O)NCC2CCCO2)c2c[nH]c3ccccc23)c1 (stereo unspecified) 6.5%
COc1ccccc1OCCOc1ccc(/C=C2\C(=N)N3N=C(C)SC3=NC2=O)cc1 -0.066%
C=C1CCN(Cc2ccc(OC)cc2)S(=O)(=O)c2ccccc21 -1.07%
CC1Sc2ccc(S(=O)(=O)CCC(=O)NCc3ccccc3Cl)cc2NC1=O (stereo unspecified) -0.854%
CC(O)c1ccc(OCCN(C)c2ccccn2)cc1 (stereo unspecified) 0.254%
CC(O)COc1ccccc1 (stereo unspecified) -1.98%
CN(CC(=O)Nc1ccc(F)cc1)C(=O)c1ccc(-c2ccc(Cl)cc2)o1 0.512%
CC(C)[C@@H]1COC(c2cccc(C3=N[C@H](C(C)C)CO3)c2)=N1 1.68%
COc1ccc(OCc2cc(C(=O)N3CCCC3)no2)c2ccccc12 -0.316%
c1cnc(N2CCN(c3ccc4ccccc4n3)CC2)nc1 -2.01%
Cc1cc(=O)n2[nH]c(-c3cccc(Cl)c3)cc2n1 -4.41%
CCCCCC(O)(CCN1CCCCC1)c1ccccc1 (stereo unspecified) -1.88%
Cc1cc(C)cc(OCC(=O)NC(C)c2ccccc2)c1 (stereo unspecified) 6.39%
O=c1[nH]cccc1-c1nc2ccccc2n1Cc1ccc(Cl)cc1 -1.47%
CCCc1cc(=O)n2[nH]c(C)c(-c3ccc(Cl)cc3)c2n1 -3.54%
O=C1CCN(CCc2ccccc2)CCN1CCOc1ccccc1 -5.61%
Cc1cc(C)c(C#N)c(Nc2cccc(Br)c2)n1 -1.91%
O=C(NCCS(=O)(=O)N1CCN(c2ccccc2F)CC1)c1ccc(Br)o1 -2.26%
CCc1ccccc1OCC(=O)Nc1ccc2c(c1)OCCO2 -1.07%
Oc1ccc(C2Nc3cccc4cccc(c34)N2)cc1 1.81%
Cc1ccc(-c2csc(NC3OC(=O)c4ccccc43)n2)cc1 (stereo unspecified) 0.604%
Cc1n[nH]c(=O)c2c1nnn2Cc1ccc(F)cc1 1.28%
COc1ccc(NC(=O)C/C(C)=N/NC(=O)c2cnccn2)cc1Cl -0.652%
CS(=O)(=O)N1CCN(C(=O)CSc2ccccc2)CC1 0.441%
COc1ccc2c(c1)c(C(=O)N/N=C/c1cccs1)c(C)n2C -1.26%
CC(C)OC(=O)c1ccc(COc2ccc3ccc(=O)oc3c2)o1 0.0912%
CNC(=O)c1sc(Nc2ccc(OCc3ccccc3)cc2)nc1C -0.434%
Cc1cccc(C)c1NC(=S)N1CCCCCC1 10.5%
Cc1ccc(O)c(CNc2nc3ccccc3[nH]2)c1 0.249%
COCCNC(=O)c1ccc2nc(Cc3ccc(OC)c(OC)c3)oc2c1 0.18%
CCCc1cc(=O)[nH]c(SCC(=O)N2C(C)CCCC2C)n1 (stereo unspecified) 1.47%
COc1cc(CNCc2ccc(OC)c3ccccc23)cc(OC)c1OC -0.733%
Cc1ccc2oc(C(=O)N3CCN(C)C[C@@H]3C(C)C)c(C)c2c1 -0.0815%
O=C(Nc1cccc(C(F)(F)F)c1)c1cc(Br)cc(Br)c1O -4.54%
CC(C)(C)c1ccc(SCCc2ccncc2)cc1 -0.793%
COc1ccc(C(C(=O)NC(C)(C)C)N(Cc2ccc(F)cc2)C(=O)CCC(=O)Nc2cc(C)on2)cc1 (stereo unspecified) 5.96%
CCOC(=O)c1ccc(NC(=O)Cc2cccs2)cc1 3.73%
CCOc1ccc(N/C=C/C(=O)c2ccccc2)cc1 -1.74%
COc1ccc(N2CCN(S(=O)(=O)CCNC(=O)C34CC5CC(CC(C5)C3)C4)CC2)cc1 -5.62%
COc1ccc(/C=N/OCc2ccccc2C#N)c(OC)c1 -2.05%
CCn1c(SCC(=O)NC2CC2)nnc1-c1ccccc1OC 0.14%
COc1cc2ccccc2cc1C(=O)Nc1ccccc1C -3.04%
CSCCNC(=O)c1ccc2nc(Cc3ccccc3F)oc2c1 2.14%
CC(c1ccccn1)N(C)C(=O)c1ccc2nc(Cc3cccc(Cl)c3)oc2c1 (stereo unspecified) 1.12%
CCCOc1ccc(/C=N/NC(=O)C2CC2)c(OCCC)c1 -5.37%
O=C(CN1CCc2cc3c(cc2C1)OCCCO3)Nc1ccccc1 1.44%
CCn1cc(/C=C(\NC(=O)c2cc(OC)c(OC)c(OC)c2)C(=O)N2CCN(C)CC2)c2ccccc21 0.178%
COc1cccc(NC(=O)C2CCCN(c3ncnc4c3nc3n4CCCCC3)C2)c1 (stereo unspecified) 0.562%
CCCc1ccc(OCCNC(=O)c2ccccc2Br)cc1 -4.26%
O=S(=O)(NCc1ccc(Cl)cc1Cl)c1cccs1 -3.15%
CC(CN1CCCCC1)c1ccccc1 (stereo unspecified) 4.36%
COc1ccc(/C(C)=N\NC(=O)c2ccc(-c3ccccc3)cc2)c(F)c1 -4.21%
Cc1ccccc1NC(=O)CSc1nc2ccc(Nc3nc(N4CCOCC4)nc(N4CCOCC4)n3)cc2s1 1.23%
CCOC(=O)Nc1ccc2c(c1)N(C(=O)CCCl)c1ccccc1[S@]2=O -0.773%
CSc1nccc(NC(=O)c2ccc(C(C)(C)C)cc2)n1 -1.11%
O=C(c1cc(COc2cccc(C(F)(F)F)c2)on1)N1CCSCC1 1.74%
Oc1ccccc1-c1cc(-c2ccc(Cl)cc2)n[nH]1 -1.42%
CC1CCC2CCCCC2N1C(=O)c1cc([N+](=O)[O-])cc([N+](=O)[O-])c1 (stereo unspecified) 1.44%
Cc1ccc(C(=O)Nc2nnc(C3=COCCO3)o2)cc1C -0.415%
N#C[C@]1(S(=O)(=O)c2ccccc2)C[C@@H]2ON=C(c3cccc(Br)c3)[C@@H]2C1 6.98%
O=C(N/N=C/c1cccc(OCc2ccccc2)c1)c1ccc(Br)o1 2.42%
N#CC(C#N)=CN=c1ccn(Cc2ccc(Cl)cc2Cl)cc1 -5.78%
FC(F)(F)C1CCCN(c2nsc3ccccc23)C1 (stereo unspecified) -1.66%
N=c1oc2ccccc2cc1C(=O)NCc1ccccc1 15.1%
COCCCNc1nc2c(-c3cccc(C)c3)nnn2c2ccc(Cl)cc12 -4.76%
O=C(NCCNc1ccccc1[N+](=O)[O-])c1ccccc1F -2.51%
N#CCc1ccc(NC(=O)c2ccccc2C(=O)Nc2ccc(CC#N)cc2)cc1 -1.6%
CCn1cc(CN2CCC(C(=O)Nc3cccc(-c4cccc(Cl)c4)c3)CC2)c(C)n1 -0.667%
Cc1ccc(CCNC(=O)c2ccc3nc4ccccc4c(=O)n3c2)cc1 -0.476%
